Assay outcomes from PubChem.
SMARCA2 act: activators of SMARCA2 function. MG213 cells, MMTV-luciferase reporter, dexamethasone, overnight. activation, % at 9.1 µM. 370,000 tested, 1% active. AID 652017; in the data active = activation above about 7.8%
DAX1 inh-1: inhibitors of DAX1 repression of SF-1 activated StAR promoter | 370,000 tested, 1.1% active | inhibition, % at 6.8 µM | HEK293T StAR-luciferase reporter, SF-1/DAX-1 repression relief;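 active = inhibition above the mean over all tested compounds plus 3 SD, cut at about 3.6% in these data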;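 note: higher inhibition means more luminescence from relief of DAX-1 repression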
hgDAF-12 ag: activates the H. glycines DAF-12 receptor ligand-binding domain; HEK293 GAL4-hgDAF12 UAS-luciferase reporter, agonist luminescence; normalized to butyrate control; activation, % at 6.8 µM; 370,000 tested, 1.8% active; AID 687014;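 active = activation above a cutoff set at the mean of all screened compounds plus 3 SD, cut at about 10% in these data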
DAX1 inh-2: inhibitors of human orphan nuclear receptor DAX1 (NR0B1); P51843; HEK293 Gal4-DAX1 luciferase reporter, luminescence; inhibition, % at 6.75 µM; 340,000 tested, 0.99% active; AID 504766;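 active = inhibition above the mean over all tested compounds plus 3 SD, cut at about 4.2% in these data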;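 note: inhibition shows as a rise in luminescence from relieved DAX1 repression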
Target sequence (P51843 207-470 limits assumed): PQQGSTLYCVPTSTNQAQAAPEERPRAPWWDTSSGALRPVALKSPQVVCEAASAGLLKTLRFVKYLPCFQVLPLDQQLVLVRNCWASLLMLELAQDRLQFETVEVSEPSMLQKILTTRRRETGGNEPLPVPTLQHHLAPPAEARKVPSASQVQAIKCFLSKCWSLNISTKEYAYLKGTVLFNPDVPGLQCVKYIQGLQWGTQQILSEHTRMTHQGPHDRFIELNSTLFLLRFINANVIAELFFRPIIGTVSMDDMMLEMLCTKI
hcDAF12 agonist: H. contortus DAF-12 activation, primary screen. activation, % at 6.8 µM. 370,000 tested, 1.4% active. AID 652067. HEK293 hcDAF-12 lit1-tk-luc reporter, luminescence; 0% DMSO, 100% Δ7-dafachronic acid;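 active = activation above the mean of all tested compounds plus 3 SD, cut at about 5.5% in these data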
ssDAF-12 act: activates DAF-12 receptor from parasite S. stercoralis; 370,000 tested, 1% active; activation, % at 6.8 µM; HEK293 ssDAF-12/GRIP1 lit1-tk-luc reporter, luminescence; % of 3 µM dafachronic acid response;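 active = activation above the mean over all tested compounds plus 3 SD, cut at about 0.9% in these data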
Numbers stand for hits; n = inactive; x = no result given; ! = a repeat was not active. A selection: hits, their analogues and other compounds. The true share with any hit is near 4.8%.

SMILES	SMARCA2 act	DAX1 inh-1	hgDAF-12 ag	DAX1 inh-2	hcDAF12 agonist	ssDAF-12 act
Cc1cc2nc(CN(C)Cc3c(C(=O)N(C)C)nc4ccc(Cl)cn34)[nH]c2cc1C	n	n	n	n	n	n
CCC(C)N(C(=O)CSc1nnc(-c2ccco2)n1C)C1CCS(=O)(=O)C1 (stereo not drawn)	n	n	n	4.6	n	n
C/C(Cn1cnc([N+](=O)[O-])n1)=N\NC(=O)c1ccccc1F	n	n	11	n	n	n
CCOc1ccc(CCNC(=O)COC(=O)COc2ccc(Cl)cc2)cc1OCC	n	3.8	n	n	n	n
CC(C)(C)OC(=O)N/N=C\C=C\c1ccc2c(c1)OCO2	n	n	13	n	n	n
Cc1ccc(C(=O)Nc2ccccc2N2CCCCC2)cc1[N+](=O)[O-]	n	n	n	n	n	n
COc1ccc2oc(C(=O)OC/C(O)=C(\C#N)c3nc4ccccc4[nH]3)c(C)c2c1	n	n	n	n	n	n
COc1ccc([C@H]2C[C@H](O)[C@@H](n3cc(C4CC4)nn3)CN2C(=O)C2CCCCC2)cc1	n	n	n	n	n	n
CCN(CC)S(=O)(=O)c1ccc(N2CCCC2)c(NC(=O)Cc2cc(OC)c(OC)c(OC)c2)c1	n	n	n	4.7	n	n
COC(=O)N/N=C1\CCCc2c(C)cc(C)cc21	n	n	n	4.3	n	n
Cc1ccc(/C=N/NC(=S)N2CCOCC2)cc1	n	n	12	n	n	n
COc1ccc(NC(=O)CSCC(=O)Nc2sccc2C#N)cc1	n	n	n	n	n	1.0
CC(=O)c1ccc(S(=O)(=O)Nc2ccc(C(=O)N(C)CC(=O)Nc3cccc(C)c3C)cc2)cc1	n	n	n	n	n	n
O=C1C2C3CCC(O3)C2C(=O)N1c1cccc(O)c1 (stereo not drawn)	n	n	n	n	n	0.9
Cc1cc(-c2nnc(CCC(=O)N(C)CCc3ccccc3)o2)no1	n	n	n	n	n	n
CCn1nc(C)cc1-c1nnc(Sc2ncc([N+](=O)[O-])s2)n1C	n	n	n	n	n	n
CCOc1ccc(CN(C)CC(=O)Nc2cc(OC)c([N+](=O)[O-])cc2C)cc1	n	n	n	n	n	1.2
COc1ccc(S(=O)(=O)N2CCC(c3nc4ccccc4[nH]3)CC2)cc1	n	n	n	n	n	n
Cc1ccc(C(=O)C(C)[n+]2cccc(C(N)=O)c2)cc1 (stereo not drawn)	n	n	n	7.1	n	n
Cc1c(NC(=O)COC(=O)C2(c3ccc(F)cc3)CCCC2)c(=O)n(-c2ccccc2)n1C	n	n	n	n	n	n
CSc1nc2ccc(NC(=O)c3cccs3)cc2s1	n	n	11	n	n	n
COc1ccc(CCNS(=O)(=O)CCNC(=O)c2ccccc2)cc1	n	n	n	n	n	n
CSCCC(NC(=O)c1ccco1)C(=O)NC1CCC(C)CC1 (stereo not drawn)	n	3.7	n	n	n	n
O=S1(=O)c2c(cccc2N2CCC[C@@H]2CO)O[C@@H]2CCN1C2	n	n	n	x	n	n
CCC(c1ccccc1)c1nnc(NC(=O)c2ccco2)s1 (stereo not drawn)	n	n	n	x	n	n
SMILES	SMARCA2 act	DAX1 inh-1	hgDAF-12 ag	DAX1 inh-2	hcDAF12 agonist	ssDAF-12 act
CCN(CC)C(=O)C1=C(C)N(Cc2ccc(F)cc2)C(=O)C(CC(=O)NCc2cccs2)C1 (stereo not drawn)	n	n	n	n	n	n
CNc1ccc(-c2cccc(CO)c2)cn1	n	n	11	x	n	n
COc1cccc(=O)c2c(C)n(CC(=O)c3ccccc3)c(C)c12	n	n	n	n	n	1.5
Cc1cccc(C)c1OCc1cc(C(=O)N2CC3C[C@@H]4CC2C[C@H](C3)C4)no1	n	n	n	n	n	n
Cc1ccsc1/C=C(\C#N)C(=O)Nc1c(C)n(C)n(-c2ccccc2)c1=O	n	n	n	4.8	n	n
CCN(CC)CCN(C(=O)C1=COCCO1)c1nc2c(OC)ccc(OC)c2s1	n	n	n	n	n	n
COc1ccc(-c2noc(-c3ccoc3C)n2)cc1OC	n	n	n	n	n	n
Cc1ccc2nc(SCC3CCCCO3)[nH]c2c1 (stereo not drawn)	n	n	12.2	n	n	n
O=C(c1[nH]c(C(F)(F)F)nc1-c1ccccc1)N1CCN(c2ccccn2)CC1	n	n	n	x	n	n
